Assay results as given in the supplement of paper PMC11732987, “Enantioselective OTUD7B fragment discovery through chemoproteomics screening and high-throughput optimisation” (Communications Chemistry, 2025).

Tests used:
Test in all cases: log2 ratio of Biotin-Ahx-Ub-VS probe labelling (fragment/DMSO); higher = less target engagement (more negative = stronger competition), active = hit call of the paper (q ≤ 0.05, log2 ratio ≤ -1)
Settings in all cases: compound concentration: 200 uM; treatment time: 3 h
USP42 = target: T1, USP42 (UniProt Q9H9J4)
T1 sequence (whole entry): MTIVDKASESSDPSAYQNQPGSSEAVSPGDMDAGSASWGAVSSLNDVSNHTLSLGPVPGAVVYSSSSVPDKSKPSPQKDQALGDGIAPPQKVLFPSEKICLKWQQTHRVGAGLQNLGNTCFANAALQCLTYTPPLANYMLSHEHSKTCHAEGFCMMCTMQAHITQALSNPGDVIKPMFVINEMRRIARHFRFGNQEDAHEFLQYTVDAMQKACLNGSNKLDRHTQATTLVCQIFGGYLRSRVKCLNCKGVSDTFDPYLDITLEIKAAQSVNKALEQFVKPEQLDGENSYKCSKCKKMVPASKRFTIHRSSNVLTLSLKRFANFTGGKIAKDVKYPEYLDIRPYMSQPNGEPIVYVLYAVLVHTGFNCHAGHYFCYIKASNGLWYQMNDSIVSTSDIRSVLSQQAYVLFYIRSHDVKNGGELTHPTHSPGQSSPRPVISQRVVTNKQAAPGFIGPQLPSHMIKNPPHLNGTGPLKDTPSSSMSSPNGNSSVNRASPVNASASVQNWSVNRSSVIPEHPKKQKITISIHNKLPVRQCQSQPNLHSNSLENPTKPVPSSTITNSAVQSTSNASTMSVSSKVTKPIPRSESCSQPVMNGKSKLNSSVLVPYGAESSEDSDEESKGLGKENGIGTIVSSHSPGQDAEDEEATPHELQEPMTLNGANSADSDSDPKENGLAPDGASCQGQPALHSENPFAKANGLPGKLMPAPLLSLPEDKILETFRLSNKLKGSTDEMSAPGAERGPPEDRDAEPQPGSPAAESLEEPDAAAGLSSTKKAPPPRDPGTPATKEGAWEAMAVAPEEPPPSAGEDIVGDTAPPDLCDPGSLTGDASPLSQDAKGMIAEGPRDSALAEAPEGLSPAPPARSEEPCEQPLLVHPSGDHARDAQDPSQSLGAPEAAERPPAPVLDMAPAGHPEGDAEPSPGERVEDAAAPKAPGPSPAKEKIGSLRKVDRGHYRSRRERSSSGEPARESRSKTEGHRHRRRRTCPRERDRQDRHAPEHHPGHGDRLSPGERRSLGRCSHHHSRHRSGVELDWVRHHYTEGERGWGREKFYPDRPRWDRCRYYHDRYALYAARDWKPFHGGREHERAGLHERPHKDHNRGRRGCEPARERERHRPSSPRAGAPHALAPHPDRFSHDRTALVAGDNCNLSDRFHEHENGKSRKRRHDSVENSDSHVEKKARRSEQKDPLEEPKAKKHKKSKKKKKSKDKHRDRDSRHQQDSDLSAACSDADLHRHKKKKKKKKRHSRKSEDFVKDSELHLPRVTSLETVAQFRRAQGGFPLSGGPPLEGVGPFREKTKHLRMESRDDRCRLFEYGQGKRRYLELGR
Outline: (§1)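 Triplicate samples of HEK293T lysate, 495 µg each, received fragment at 200 µM or vehicle for 3 h, followed by Biotin-Ahx-Ub-VS (0.5 µM final) for 1 h. After NeutrAvidin enrichment of labelled DUBs and LysC/trypsin digestion, peptides were run by diaPASEF LC-MS/MS. The values are average log2 fragment/vehicle ratios from global-median-normalised Spectronaut label-free quantities, tested by unpaired t-test on proteins having ≥2 unique peptides.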

USP46 = USP46 (UniProt P62068)
USP46, sequence (P62068 whole entry): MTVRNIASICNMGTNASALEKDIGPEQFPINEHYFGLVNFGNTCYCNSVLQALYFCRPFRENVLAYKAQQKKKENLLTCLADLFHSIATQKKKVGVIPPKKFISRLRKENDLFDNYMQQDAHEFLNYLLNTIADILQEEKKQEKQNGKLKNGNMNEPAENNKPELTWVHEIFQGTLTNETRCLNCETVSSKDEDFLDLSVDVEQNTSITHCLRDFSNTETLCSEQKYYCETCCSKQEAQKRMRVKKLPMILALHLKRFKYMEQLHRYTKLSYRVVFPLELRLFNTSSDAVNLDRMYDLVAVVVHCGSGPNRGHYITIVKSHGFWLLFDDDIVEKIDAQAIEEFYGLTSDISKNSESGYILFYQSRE
Outline: as §1

USP47 = target: T2, USP47 (UniProt Q96K76)
T2 sequence (whole entry): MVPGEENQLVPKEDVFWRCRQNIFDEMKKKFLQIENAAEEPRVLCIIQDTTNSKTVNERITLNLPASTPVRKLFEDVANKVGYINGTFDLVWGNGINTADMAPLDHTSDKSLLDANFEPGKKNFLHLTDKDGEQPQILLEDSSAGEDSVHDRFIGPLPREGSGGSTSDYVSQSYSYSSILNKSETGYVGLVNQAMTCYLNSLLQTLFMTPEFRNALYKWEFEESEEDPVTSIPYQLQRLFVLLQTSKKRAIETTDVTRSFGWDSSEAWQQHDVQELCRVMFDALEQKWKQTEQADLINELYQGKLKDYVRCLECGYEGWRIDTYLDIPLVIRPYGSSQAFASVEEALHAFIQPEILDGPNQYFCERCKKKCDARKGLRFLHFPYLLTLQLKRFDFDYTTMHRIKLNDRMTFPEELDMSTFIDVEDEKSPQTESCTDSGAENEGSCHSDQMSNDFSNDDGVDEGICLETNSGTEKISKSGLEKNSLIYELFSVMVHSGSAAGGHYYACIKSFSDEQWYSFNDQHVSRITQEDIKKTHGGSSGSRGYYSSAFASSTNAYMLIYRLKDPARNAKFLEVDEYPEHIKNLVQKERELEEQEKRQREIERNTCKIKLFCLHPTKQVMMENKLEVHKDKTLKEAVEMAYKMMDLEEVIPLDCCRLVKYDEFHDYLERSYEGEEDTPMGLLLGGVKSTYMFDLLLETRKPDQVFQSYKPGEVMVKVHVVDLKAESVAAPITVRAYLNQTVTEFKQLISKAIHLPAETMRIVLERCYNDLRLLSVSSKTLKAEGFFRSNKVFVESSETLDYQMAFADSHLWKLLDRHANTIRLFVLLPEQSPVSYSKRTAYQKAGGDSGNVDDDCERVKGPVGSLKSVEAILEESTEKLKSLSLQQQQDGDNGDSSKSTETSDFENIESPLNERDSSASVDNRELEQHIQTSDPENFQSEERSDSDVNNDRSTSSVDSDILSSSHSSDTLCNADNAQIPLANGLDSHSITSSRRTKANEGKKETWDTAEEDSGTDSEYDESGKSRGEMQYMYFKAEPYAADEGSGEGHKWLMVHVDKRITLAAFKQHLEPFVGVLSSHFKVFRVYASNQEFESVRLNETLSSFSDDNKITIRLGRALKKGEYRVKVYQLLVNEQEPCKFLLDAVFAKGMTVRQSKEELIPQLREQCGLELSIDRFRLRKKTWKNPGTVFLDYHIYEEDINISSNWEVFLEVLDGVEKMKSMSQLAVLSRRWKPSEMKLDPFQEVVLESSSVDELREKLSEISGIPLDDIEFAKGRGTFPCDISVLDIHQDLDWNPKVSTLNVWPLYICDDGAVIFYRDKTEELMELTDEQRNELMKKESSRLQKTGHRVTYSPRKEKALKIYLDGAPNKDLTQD
Outline: as §1

USP48 = target: T3, USP48 (UniProt Q86UV5)
T3 sequence (whole entry): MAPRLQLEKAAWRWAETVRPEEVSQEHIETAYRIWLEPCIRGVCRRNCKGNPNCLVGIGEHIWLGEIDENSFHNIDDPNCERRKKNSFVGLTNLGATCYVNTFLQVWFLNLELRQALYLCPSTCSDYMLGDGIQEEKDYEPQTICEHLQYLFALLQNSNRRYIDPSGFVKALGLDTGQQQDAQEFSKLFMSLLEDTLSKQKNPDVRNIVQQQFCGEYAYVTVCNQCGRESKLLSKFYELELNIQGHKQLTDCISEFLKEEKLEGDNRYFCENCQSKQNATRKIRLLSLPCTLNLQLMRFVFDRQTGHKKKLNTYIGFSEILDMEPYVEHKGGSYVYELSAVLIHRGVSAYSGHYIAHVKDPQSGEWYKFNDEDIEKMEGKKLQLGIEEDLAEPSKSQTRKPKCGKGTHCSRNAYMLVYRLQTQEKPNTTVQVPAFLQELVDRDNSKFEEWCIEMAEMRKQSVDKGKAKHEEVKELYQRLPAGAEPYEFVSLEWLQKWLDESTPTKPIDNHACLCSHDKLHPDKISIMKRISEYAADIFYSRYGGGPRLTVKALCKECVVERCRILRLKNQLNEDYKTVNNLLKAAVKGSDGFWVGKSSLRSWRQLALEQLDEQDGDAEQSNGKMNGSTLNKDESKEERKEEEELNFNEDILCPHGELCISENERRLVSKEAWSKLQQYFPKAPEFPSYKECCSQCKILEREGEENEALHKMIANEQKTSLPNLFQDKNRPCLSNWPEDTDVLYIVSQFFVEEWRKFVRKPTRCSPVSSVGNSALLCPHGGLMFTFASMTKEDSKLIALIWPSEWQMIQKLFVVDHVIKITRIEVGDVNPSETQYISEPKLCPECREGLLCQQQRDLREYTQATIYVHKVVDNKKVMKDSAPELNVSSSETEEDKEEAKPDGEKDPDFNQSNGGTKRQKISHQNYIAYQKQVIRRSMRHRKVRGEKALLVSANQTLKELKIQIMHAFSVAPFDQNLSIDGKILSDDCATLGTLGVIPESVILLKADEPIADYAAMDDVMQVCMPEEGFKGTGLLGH
Outline: as §1

USP5 = target: T4, USP5 (UniProt P45974)
T4 sequence (whole entry): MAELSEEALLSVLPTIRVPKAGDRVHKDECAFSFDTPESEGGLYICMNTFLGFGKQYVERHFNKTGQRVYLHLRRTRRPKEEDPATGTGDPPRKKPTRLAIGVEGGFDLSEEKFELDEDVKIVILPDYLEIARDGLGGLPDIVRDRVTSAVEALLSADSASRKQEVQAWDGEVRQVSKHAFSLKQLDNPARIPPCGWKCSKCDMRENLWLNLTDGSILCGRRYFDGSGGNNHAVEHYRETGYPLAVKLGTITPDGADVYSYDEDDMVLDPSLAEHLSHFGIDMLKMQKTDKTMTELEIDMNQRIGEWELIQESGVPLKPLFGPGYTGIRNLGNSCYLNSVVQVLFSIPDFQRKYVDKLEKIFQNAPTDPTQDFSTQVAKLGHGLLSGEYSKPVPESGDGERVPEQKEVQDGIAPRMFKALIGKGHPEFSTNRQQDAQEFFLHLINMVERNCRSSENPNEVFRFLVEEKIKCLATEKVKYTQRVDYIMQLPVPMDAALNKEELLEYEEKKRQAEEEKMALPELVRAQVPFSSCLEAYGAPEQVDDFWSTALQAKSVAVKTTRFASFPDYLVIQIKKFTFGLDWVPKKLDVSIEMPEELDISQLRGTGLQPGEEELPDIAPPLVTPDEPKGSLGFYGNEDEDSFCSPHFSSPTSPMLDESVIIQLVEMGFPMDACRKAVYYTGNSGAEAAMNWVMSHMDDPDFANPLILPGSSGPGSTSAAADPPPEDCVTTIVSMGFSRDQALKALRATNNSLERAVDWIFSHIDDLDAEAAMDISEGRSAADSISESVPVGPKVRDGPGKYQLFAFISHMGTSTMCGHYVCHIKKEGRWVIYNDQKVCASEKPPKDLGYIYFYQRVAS
Outline: as §1

USP54 = USP54 (UniProt Q70EL1)
USP54, sequence (Q70EL1 whole entry): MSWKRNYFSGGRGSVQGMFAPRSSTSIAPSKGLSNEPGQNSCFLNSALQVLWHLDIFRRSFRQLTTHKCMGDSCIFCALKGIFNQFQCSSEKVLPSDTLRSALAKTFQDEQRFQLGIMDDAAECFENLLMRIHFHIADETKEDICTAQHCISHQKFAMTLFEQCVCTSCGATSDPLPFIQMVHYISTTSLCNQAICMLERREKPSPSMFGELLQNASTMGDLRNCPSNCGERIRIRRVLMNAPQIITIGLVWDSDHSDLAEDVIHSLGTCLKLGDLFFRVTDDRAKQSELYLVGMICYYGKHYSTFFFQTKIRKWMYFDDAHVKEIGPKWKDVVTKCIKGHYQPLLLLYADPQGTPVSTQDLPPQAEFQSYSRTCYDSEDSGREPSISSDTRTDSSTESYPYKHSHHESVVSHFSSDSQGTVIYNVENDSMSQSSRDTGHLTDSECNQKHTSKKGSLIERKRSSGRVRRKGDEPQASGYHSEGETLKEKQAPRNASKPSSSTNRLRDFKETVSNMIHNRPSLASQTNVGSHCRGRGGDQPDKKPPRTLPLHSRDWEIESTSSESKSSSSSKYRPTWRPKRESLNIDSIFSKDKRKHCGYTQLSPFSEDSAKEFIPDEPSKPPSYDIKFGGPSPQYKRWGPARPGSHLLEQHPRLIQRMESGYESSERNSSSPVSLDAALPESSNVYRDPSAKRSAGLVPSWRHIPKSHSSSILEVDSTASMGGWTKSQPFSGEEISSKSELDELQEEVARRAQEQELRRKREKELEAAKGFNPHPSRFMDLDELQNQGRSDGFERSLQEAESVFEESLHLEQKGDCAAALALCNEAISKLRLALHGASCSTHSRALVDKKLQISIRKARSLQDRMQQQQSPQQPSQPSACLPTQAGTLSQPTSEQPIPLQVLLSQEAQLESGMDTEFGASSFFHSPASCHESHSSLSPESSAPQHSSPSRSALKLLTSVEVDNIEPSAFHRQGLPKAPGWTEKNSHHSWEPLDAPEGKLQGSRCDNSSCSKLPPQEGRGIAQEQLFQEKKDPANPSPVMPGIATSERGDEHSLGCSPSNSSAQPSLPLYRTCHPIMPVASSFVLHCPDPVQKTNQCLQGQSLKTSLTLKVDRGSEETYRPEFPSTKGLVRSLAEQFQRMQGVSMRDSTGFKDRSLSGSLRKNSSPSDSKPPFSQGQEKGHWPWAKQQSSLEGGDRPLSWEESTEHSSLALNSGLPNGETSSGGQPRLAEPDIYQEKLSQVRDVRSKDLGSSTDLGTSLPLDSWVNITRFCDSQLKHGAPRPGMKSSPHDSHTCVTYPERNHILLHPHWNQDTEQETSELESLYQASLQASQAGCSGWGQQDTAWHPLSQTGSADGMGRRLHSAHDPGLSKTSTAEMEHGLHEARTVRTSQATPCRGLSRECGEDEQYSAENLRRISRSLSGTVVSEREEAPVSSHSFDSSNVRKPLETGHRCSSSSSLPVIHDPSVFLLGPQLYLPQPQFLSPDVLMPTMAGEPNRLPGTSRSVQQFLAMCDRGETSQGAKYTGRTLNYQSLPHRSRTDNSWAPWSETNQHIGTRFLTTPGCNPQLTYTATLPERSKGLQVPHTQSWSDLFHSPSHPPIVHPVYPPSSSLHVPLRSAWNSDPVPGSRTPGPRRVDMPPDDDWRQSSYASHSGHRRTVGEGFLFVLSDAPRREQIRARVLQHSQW
Outline: as §1

USP7 = USP7 (UniProt Q93009)
Outline: as §1

USP8 = target: T5, USP8 (UniProt P40818)
T5 sequence (whole entry): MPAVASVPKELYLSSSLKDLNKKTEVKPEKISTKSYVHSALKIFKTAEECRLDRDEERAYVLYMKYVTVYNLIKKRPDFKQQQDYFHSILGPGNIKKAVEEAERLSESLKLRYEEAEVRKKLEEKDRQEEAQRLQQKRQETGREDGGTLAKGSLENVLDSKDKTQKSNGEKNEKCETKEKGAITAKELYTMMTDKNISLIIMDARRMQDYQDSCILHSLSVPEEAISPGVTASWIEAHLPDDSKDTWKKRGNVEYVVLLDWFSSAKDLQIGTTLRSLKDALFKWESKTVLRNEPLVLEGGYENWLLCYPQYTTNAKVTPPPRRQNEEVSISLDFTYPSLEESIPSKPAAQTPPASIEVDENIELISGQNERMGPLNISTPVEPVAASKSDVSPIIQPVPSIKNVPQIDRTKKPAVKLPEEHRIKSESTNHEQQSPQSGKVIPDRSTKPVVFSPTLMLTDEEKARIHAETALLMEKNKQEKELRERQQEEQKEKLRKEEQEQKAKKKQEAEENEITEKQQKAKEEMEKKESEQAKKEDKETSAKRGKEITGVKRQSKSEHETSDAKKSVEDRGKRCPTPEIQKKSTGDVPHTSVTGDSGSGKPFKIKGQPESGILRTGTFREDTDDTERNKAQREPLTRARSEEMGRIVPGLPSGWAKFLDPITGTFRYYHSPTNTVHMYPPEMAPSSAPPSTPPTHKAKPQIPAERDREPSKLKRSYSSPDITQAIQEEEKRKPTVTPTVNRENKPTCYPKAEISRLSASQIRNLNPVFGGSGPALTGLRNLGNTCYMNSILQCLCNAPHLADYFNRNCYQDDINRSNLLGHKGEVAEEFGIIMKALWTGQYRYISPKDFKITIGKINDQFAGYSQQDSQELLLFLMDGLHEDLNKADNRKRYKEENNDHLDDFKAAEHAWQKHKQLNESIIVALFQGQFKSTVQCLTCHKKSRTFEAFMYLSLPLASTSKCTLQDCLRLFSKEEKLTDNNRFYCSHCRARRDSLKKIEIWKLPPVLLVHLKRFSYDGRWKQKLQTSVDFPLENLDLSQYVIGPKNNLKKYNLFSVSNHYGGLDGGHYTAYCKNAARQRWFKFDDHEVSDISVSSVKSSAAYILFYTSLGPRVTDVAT
Outline: as §1

USP9X = USP9X (UniProt Q93008)
USP9X, sequence (Q93008 whole entry): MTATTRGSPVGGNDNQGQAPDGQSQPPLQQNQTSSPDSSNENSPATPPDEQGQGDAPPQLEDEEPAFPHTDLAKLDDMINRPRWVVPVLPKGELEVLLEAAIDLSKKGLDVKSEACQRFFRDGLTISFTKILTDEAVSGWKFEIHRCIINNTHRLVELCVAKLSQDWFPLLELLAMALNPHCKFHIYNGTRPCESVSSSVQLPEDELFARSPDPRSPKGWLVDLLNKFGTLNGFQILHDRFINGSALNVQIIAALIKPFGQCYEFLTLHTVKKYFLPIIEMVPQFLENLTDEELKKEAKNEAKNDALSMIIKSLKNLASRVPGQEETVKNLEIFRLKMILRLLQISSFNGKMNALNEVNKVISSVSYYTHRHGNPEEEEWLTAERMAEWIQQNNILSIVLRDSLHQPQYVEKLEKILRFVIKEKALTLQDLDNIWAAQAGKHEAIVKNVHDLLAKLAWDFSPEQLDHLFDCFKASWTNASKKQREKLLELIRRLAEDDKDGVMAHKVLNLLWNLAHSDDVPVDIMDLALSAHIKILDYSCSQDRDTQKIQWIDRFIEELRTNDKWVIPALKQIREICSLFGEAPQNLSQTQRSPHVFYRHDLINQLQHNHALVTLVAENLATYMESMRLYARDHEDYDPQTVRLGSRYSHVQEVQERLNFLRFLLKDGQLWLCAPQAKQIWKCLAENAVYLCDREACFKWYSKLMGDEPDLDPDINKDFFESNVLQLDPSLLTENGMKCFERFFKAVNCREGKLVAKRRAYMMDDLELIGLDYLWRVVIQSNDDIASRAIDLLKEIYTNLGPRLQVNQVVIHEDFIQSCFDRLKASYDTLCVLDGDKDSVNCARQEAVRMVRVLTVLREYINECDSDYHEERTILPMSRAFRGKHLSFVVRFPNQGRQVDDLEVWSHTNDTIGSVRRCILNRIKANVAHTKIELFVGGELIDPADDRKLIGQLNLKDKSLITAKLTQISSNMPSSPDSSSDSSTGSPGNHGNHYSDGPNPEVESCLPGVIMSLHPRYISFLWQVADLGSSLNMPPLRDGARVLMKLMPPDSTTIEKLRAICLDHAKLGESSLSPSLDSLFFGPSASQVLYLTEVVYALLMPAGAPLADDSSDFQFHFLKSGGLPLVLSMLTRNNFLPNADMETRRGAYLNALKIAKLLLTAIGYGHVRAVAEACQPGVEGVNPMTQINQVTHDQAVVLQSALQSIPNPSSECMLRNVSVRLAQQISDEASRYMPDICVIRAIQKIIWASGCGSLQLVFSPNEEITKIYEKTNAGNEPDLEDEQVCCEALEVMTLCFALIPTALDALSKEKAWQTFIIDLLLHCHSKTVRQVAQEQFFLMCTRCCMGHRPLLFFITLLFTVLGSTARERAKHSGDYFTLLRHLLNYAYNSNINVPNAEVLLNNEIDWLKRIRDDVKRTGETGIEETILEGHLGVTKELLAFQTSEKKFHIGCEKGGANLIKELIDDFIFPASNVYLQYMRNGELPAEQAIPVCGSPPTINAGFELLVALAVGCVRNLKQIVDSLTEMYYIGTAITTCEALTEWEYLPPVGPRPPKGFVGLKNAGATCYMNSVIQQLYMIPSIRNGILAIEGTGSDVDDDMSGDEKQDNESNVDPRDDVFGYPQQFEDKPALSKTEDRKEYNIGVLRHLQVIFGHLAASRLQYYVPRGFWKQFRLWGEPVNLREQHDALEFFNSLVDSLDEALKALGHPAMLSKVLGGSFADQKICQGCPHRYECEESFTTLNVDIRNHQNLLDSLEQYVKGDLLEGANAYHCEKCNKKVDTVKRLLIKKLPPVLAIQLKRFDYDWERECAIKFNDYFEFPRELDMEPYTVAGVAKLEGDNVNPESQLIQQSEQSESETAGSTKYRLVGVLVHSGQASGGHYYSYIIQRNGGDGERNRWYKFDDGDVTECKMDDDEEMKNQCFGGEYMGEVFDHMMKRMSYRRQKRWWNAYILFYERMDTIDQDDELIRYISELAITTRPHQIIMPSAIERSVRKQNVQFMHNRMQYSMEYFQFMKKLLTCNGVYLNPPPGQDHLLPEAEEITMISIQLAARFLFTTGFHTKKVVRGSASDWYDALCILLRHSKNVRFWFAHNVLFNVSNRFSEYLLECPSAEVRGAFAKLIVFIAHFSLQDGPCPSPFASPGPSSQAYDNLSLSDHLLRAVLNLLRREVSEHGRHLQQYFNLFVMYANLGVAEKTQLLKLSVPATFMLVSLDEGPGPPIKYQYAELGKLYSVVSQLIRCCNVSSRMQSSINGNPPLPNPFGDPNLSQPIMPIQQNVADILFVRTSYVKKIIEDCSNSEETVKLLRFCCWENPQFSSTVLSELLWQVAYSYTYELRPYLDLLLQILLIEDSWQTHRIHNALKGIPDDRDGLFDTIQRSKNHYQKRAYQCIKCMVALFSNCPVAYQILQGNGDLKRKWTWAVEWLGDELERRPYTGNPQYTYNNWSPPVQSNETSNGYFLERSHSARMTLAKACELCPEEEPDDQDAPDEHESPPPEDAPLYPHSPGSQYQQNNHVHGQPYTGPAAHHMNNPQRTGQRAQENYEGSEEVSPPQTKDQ
Outline: as §1

UniProt O00487 = target: UniProt O00487
UniProt O00487, sequence (O00487 whole entry): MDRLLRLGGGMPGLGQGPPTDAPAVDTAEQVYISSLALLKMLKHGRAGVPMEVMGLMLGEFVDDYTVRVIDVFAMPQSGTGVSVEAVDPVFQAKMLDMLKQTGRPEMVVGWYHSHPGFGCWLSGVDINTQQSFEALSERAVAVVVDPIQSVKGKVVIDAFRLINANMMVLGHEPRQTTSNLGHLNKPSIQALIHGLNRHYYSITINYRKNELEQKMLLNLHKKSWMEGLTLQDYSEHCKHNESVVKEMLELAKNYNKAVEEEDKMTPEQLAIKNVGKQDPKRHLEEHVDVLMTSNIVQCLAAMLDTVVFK
Outline: as §1

Measured: log2 ratio of Biotin-Ahx-Ub-VS probe labelling

O=C(CCl)N1CCOC(CCc2ccccc2)C1 (stereo not given)
inactive: USP42 0.335 | USP46 -0.509 | USP47 -1.03 | USP48 -0.472 | USP5 -0.132 | USP54 0.433 | USP7 -0.763 | USP8 -0.555 | USP9X -0.43 | UniProt O00487 -0.235
